# Laboratory results from PubChem BioAssay AID504810 (National Center for Advancing Translational Sciences (NCATS), 2011).
# About 670 (0.2%) of roughly 330,000 compounds were called active. The sample holds actives, similar compounds and a random draw of the others, so the mix is not that of the screen. Values without a mark were called inactive.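 How the source made its calls: active means activity change below a set negative limit, meaning inhibition stronger than a set level (cut at about -70% in these data); inconclusive means activity change between two set negative limits; inactive means the rest.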
# Molecular target: Thyrotropin receptor (Homo sapiens) (UniProt P16473)
# Sequence (P16473 whole entry, looked up): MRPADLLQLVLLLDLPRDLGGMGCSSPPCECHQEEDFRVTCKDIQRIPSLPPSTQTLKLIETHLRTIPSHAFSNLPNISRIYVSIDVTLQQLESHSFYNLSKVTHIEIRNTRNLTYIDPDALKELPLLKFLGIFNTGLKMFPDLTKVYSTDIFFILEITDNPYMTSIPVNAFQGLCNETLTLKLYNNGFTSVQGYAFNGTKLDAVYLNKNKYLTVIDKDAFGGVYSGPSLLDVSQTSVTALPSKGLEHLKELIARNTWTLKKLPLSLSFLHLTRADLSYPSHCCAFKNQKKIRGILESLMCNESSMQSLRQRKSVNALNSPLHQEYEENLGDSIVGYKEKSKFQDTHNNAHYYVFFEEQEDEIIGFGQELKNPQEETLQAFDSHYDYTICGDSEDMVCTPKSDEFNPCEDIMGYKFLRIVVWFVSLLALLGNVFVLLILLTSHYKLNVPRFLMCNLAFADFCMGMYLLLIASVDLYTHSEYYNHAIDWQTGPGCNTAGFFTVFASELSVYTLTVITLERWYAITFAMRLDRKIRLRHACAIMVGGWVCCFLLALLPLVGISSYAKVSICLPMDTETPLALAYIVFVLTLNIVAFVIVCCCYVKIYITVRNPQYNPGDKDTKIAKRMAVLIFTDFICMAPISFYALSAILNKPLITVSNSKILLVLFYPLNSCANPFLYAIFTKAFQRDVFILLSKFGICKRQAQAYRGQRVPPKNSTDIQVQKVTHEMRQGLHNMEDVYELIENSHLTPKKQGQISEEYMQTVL
# Test: Antagonists of the Thyroid Stimulating Hormone Receptor: HTS campaign
# Settings: TSHR-expressing cells, TSH-stimulated cAMP HTRF, 2 h; at 11.5 µM; stronger effect = lower value
# Excerpt: The thyroid-stimulating hormone receptor (TSHR) is a member of the 7 trans-membrane-spanning receptor (7TMR) family of cell surface receptors. TSHR-mediated hyperthyroidism is important in thyroid pathology. The development of small molecule antagonists of TSHR may lead to therapeutic approaches for TSHR-mediated hyperthyroidism caused by constitutively activating mutations or stimulating auto-antibodies associated with Graves' disease. Graves' disease is the leading cause of hyperthyroidism and is caused by autoantibodies that stimulate TSHR (TsAbs) causing thyroid growth and unregulated overproduction of thyroid hormones and existing treatments have liabilities (agranulocytosis). In addition, TSHRs are known to be expressed in multiple extrathyroidal tissues including bone, brain, kidney, testis, fat and cells of the immune system but the role of the TSHR in these tissues is not clear. Therefore, TSHR antagonists/inverse agonists could be used as probes of extrathyroidal TSHR function. Finally, TSHR inverse agonists, which are a subclass of antagonists that inhibit agonist-independent (or basal or constitutive) TSHR signaling, could be used to inhibit TSH-independent signaling in patients with recurrent or metastatic thyroid cancer who are receiving thyroid hormone to suppress TSH. In collaboration between scientist from the NCGC and the NIDDK, a miniaturized HTRF high-throughput screen was developed. It's a cell based assay, where an anti cAMP antibody contains a fluorescent cryptate tag (excitation 337 nm; emission 620 nm) and the acceptor is cAMP-d2 (excitation 620 nm; emission 665 nm). When antibody and cAMP-d2 interact and are excited by a 337 nm light, a FRET occurs resulting in emission at 665 nm. The assay is competition between cAMP-d2 and cAMP (from the cell lysate). The homogeneous protocol allows for one step dispense after stimulation that is automation friendly. NIH Chemical Genomics Center [NCGC] NIH Molecular Libraries Probe Centers Network [MLPCN] MLPCN Grant: MH090855-01 Assay Submitter (PI): Marvin Gerhengorn
# 1. 3ul of 200 TSHR freshly harvested cells/well are dispensed into a 1536 TC-treated white solid bottom plate. 2. Through pintool addition, 23nl of compounds and control in 100% DMSO are added to the plate. 3. Then 1ul of EC80 TSH (4nM final) is added to the plate. 4. Assay is incubated at 37 deg C for 2 hours. 5. 2ul of cAMP antibody diluted 1:20 in lysis buffer is added. 6. Immediately following, 2ul of d2 diluted 1:20 in HBSS is added seperately. 7. The assay is incubated for 30 minutes at ambient room temperature. 8. The result is obtained by using a ViewLux read-out with HTRF settings.
# On the % scale 0 is the no-effect control and ±100 the full control effect.
row,SMILES,"activity change, negative = inhibition"
1,O=C(CSc1nc(-c2ccccc2)cs1)Nc1cccc([N+](=O)[O-])c1,-78.8% (active)
2,Cc1occc1-c1nnc(SCC(=O)NC2CCCCC2)o1,-3.93%
3,CCOc1ccc(N(CC(=O)NC2CCCCCC2)S(=O)(=O)c2c(C)[nH]c(=O)[nH]c2=O)cc1,-10.6%
4,CCc1nn(CC(=O)N2CCN(c3cc(C)ccc3C)CC2)c(=O)c2cc3occc3n12,12.8%
5,Fc1ccc(-n2c(Cc3ccccc3)nnc2SCc2nc(-c3ccc(Cl)cc3)no2)cc1,7.8%
6,CCOc1ccc(NC(=O)c2ccccc2NS(C)(=O)=O)cc1,5.45%
7,CCNC(=O)N1CCN(S(=O)(=O)c2ccc3c(c2)OCCCO3)CC1,13%
8,CCCC1(C(=O)OC)NC(c2ccco2)C2C(=O)N(C)C(=O)C21 (centres undefined),-3.19%
9,CCN(Cc1ccccc1)C(=O)Cc1ccc(OC)c(S(=O)(=O)N2CCOCC2)c1,0.0578%
10,COc1ccc(N(CC(=O)NCc2ccc(F)cc2)C(=O)CCC(=O)Nc2nccs2)cc1,-77.8% (active)
11,Cc1ccc(C)c(N(CC(=O)NCc2ccco2)C(=O)CCC(=O)Nc2ccccn2)c1,0.465%
12,COC(=O)c1cc(=O)n(-c2c(Cl)cc(C(F)(F)F)cc2Cl)[nH]1,-90% (active)
13,COc1ccc(NC(=O)CN2C(=O)COc3ccc(S(=O)(=O)N4CCOCC4)cc32)cc1,-2.02%
14,O=C1NC2(CCCCCC2)C(=O)N1CCS(=O)(=O)Oc1ccccc1,-2.81%
15,Nc1ncnc2c1c(I)cn2[C@@H]1C[C@H](N)[C@@H](O)[C@H]1O,-18%
16,O=C(CN(C(=O)CCC(=O)Nc1nccs1)c1ccc(F)cc1)NCc1ccc2c(c1)OCO2,21.9%
17,CC(=O)N=c1ncn(CC(COC(C)=O)OC(C)=O)c2nc[nH]c12 (centres undefined),-10.8%
18,NS(=O)(=O)c1cc(C(=O)NCCOc2ccccc2)c(Cl)cc1Cl,8.26%
19,Cc1ccc2cc(C)c(N3CCN(c4ccc(F)cc4)CC3)nc2c1,12.4%
20,Cc1nc2ccccc2c(=O)n1NC(=O)c1ccc(Cl)c([N+](=O)[O-])c1,-24.1%
21,Oc1ccc(Cn2cc[nH]c2=S)cc1,7.71%
22,CC(C)Cc1nn2c(=O)cc(O)nc2s1,2.07%
23,COc1cc(NC(=O)c2cc([N+](=O)[O-])ccc2Br)ccc1NC(=O)c1ccco1,-16.5%

row,SMILES,"activity change, negative = inhibition"
1,CCOc1ccc(C(=O)NC2CCN(CC(=O)NCc3cccs3)CC2)cc1,1.48%
2,Cc1sc2ncn(CC(=O)NCCCC(=O)N3CCN(c4ccccc4F)CC3)c(=O)c2c1C,3.65%
3,Cc1cc(C#N)c(SCC(N)=O)nc1-c1ccc(F)cc1,-75.8% (active)
4,Cc1ccccc1CN1C[C@@H]2C[C@@H](c3cn(C)nc3-c3ccccc3)N3CCC[C@@]23C1=O,2.86%
5,C=CC1(C)CC(=O)C2(O)C(C)(O1)C(OC(C)=O)C(O)C1C(C)(C)CCC(O)C12C (centres undefined),107%
6,CC1(C)O[C@@H]2[C@H](O1)[C@@H](CO)O[C@H]2n1c(N2CCCCC2)nc2c(N)ncnc21,-5.04%
7,COc1cc([N+](=O)[O-])cc([N+](=O)[O-])c1NC(=O)N1CCOCC1,-0.913%
8,Cc1cc2occ(CC(=O)NNC(=O)c3ccccc3F)c2cc1C,3.48%
9,COc1ccc(-n2cnnc2SCC(=O)Nc2cccc([N+](=O)[O-])c2)cc1,-5.22%
10,NC(=O)COC(=O)c1cc(S(=O)(=O)N2CCN(c3ccccc3)CC2)ccc1Cl,-4.47%
11,O=C(CCNC(=O)Cn1ccc2ccccc2c1=O)NCCC1=CCCCC1,9.22%
12,COc1ccc(CC(=O)N/N=C/c2cc([N+](=O)[O-])cc(Br)c2O)cc1,1.63%
13,CC1(C)NC(=O)N(CC(=O)N2CCN(S(=O)(=O)c3ccccc3F)CC2)C1=O,1.38%
14,Cc1ccc(N(CCC(=O)O)S(=O)(=O)c2cccc(C(F)(F)F)c2)cc1,22.4%
15,COc1ccc(NC(=O)CSc2nnc(Cc3ccccc3)c(=O)n2N)cc1,7.33%
16,CC(C)(O)C#Cc1ccc(C(=O)N2CCC(C(N)=O)(N3CCCCC3)CC2)cc1,2.47%
17,Cc1ccc(S(=O)(=O)n2cnc3ccccc32)c(C)c1,2.16%
18,C[C@H](NC(=O)c1nc[nH]c1C(=O)NCC(=O)OC(C)(C)C)C(=O)OCc1ccccc1,-7.53%
19,Cc1ccc(S(=O)(=O)c2c[nH]c3ccc(Cl)cc3c2=O)cc1,-9.54%
20,Cc1ccc(C(=O)Nc2ncccc2C)cc1S(=O)(=O)N1CCOCC1,-1.78%
21,Cc1ccc(SCC(=O)c2cc(C)c(OC(=S)N(C)C)c(C)c2)cc1,-25%
22,COc1cccc(NC(=O)CC(c2ccc(OC(C)C)cc2)c2ccccc2OC)c1 (centres undefined),-14.4%
23,O=P(O)(CN1CCCCCC1)C1Cc2ccccc2C1,34.6%

row,SMILES,"activity change, negative = inhibition"
1,CC(=O)N1c2ccc(S(=O)(=O)N(C)CC(=O)N(C)Cc3ccccc3)cc2CC1C (centres undefined),-99.1% (active)
2,CCNC(=O)NC(=O)C(C)OC(=O)C1CCN(S(=O)(=O)c2ccccc2F)CC1 (centres undefined),15.3%
3,CCOC(=O)C1(CC2CCCCO2)CCN(Cc2nc(-c3cccs3)oc2C)CC1 (centres undefined),-7.01%
4,CC[C@]12c3[nH]c4ccc(Cl)cc4c3CCN1C(=O)[C@@H](CC(=O)NCCCOC)C[C@@H]2C(=O)N1CCN(C(=O)C2CC2)CC1,11.4%
5,CCCCN(C(=O)c1ccc2ccccc2c1)c1c(N)n(CCCC)c(=O)[nH]c1=O,-8.5%
6,Cc1ccc(S(=O)(=O)NC2(C(F)(F)F)NC(=O)N(CCc3ccccc3)C2=O)cc1 (centres undefined),-3.44%
7,O=C(CN1C(=O)NC2(CCCCCC2)C1=O)Nc1ccc([N+](=O)[O-])cc1,0.839%
8,COc1ccc(CNC(=O)c2nnn(CC(=O)Nc3cc(C)cc(C)c3)c2N)cc1,5.35%
9,COc1cccc(CNC(=O)c2nnn(CC(=O)Nc3cc(Cl)ccc3C)c2N)c1,-74.4% (active)
10,CCCn1c(=O)c2[nH]c(-c3ccc(OCC(=O)NCCN)cc3)nc2n(CCC)c1=O,26.4%
11,O=C(Nc1ccc(C(=O)NCc2ccccc2Cl)cc1)C1=CSCCO1,-135% (active)
12,O=c1ccc(-c2ccc(S(=O)(=O)Nc3ccccc3)o2)n[nH]1,14.7%
13,COc1cc(/C=C(/NC(=O)c2ccc(Cl)cc2Cl)C(=O)O)cc(OC)c1OC,-0.961%
14,Cc1cc(C)n2nc(C(=O)OC(C)C(=O)c3cc(C)c(C)cc3C)nc2n1 (centres undefined),23.5%
15,Cc1cc(C)c2c(-c3ccc(F)cc3)c(C#N)c(=O)n(C)c2n1,-4.99%
16,CC(NC(=O)Cn1cc(C(F)(F)F)cc(Cl)c1=O)c1ccccc1 (centres undefined),7.91%
17,NC(=O)C1(N2CCCCC2)CCN(C(=O)c2ccc(C#Cc3ccccc3)o2)CC1,-75.1% (active)
18,Cc1sc2ncn(CC(=O)NCCCC(=O)NCc3ccc(F)cc3)c(=O)c2c1C,-97.7% (active)
19,COc1ccc(CCNC2=CC(=O)CC(C)(C)C2)cc1,-4.33%
20,CSc1nc(N(C)NC(=O)c2cccc(C)c2)c2ccccc2n1,-3.52%
21,CC(Sc1nncs1)C(=O)NCc1ccc2c(c1)OCO2 (centres undefined),18.9%
22,COc1ccc(N2C(=O)NC(NS(=O)(=O)c3ccc(Cl)cc3)(C(F)(F)F)C2=O)cc1 (centres undefined),-105% (active)
23,CC(NC(=O)COC(=O)c1cc(=O)[nH]c2ccccc12)c1ccccc1 (centres undefined),-4.46%

row,SMILES,"activity change, negative = inhibition"
1,CCOc1ccc(C(CC(=O)O)NC(=O)C23CC4CC(CC(C4)C2)C3)cc1OC (centres undefined),-4.83%
2,Cn1cc(CCC(=O)NCc2ccc3c(c2)OCO3)c2ccccc21,5.66%
3,NC(=O)c1ccc(Nc2ccc3nonc3c2[N+](=O)[O-])cc1,27.6%
4,CC(Oc1ccccc1)C(=O)NN1Cc2ccccc2C1=N (centres undefined),8.16%
5,Cn1nccc1C(=O)NC1CCCc2c1cnn2-c1ccc(F)cc1F (centres undefined),-37.7%
6,CC(C)Cn1c(=O)c2ccccc2n2c(CCC(=O)NCc3ccccn3)nnc12,3.77%
7,CCOC(CNC(=O)C(=O)NCC(c1ccco1)N1CCN(c2ccc(OC)cc2)CC1)OCC (centres undefined),0.959%
8,CN(c1ccccc1)S(=O)(=O)c1cc(C(=O)OCC(=O)N2CCN(C(=O)c3ccco3)CC2)ccc1Cl,-10.1%
9,CCC(C)NC(=O)C1CCC(=O)N1Cc1ccc(C)cc1 (centres undefined),1.98%
10,O=C(CCCN1C(=O)CCC1=O)Nc1ccc(Cl)c(C(F)(F)F)c1,1.2%
11,CCc1nonc1NC(=O)c1oc2ccc(Cl)cc2c1C,3.96%
12,COc1cccc(N(CC(=O)NCc2ccccc2)C(=O)CCC(=O)Nc2nccs2)c1,-9.83%
13,Cc1nc2nc(CSc3nc4ccccc4s3)cc(=O)n2[nH]1,-15%
14,CCN(CC)C(=O)CSC1c2ccccc2C(=O)N1c1ccccc1 (centres undefined),4.85%
15,N#Cc1c(Cl)nc(-c2cccnc2)nc1-c1ccccc1,3.65%
16,COc1ccccc1C(=O)NCCC(=O)N(C)Cc1cccnc1,9.57%
17,C/C(=N\NC(=O)c1cc(-c2ccc(O)cc2)nc2ccccc12)c1cccnc1,0.505%
18,Cc1ccnc(NS(=O)(=O)c2ccc(NC(=O)c3oc4ccccc4c3C)cc2)n1,-4.53%
19,COc1cccc(NC(=O)C2CCCN(c3ncnc4c3nc3n4CCCCC3)C2)c1 (centres undefined),-12.1%
20,N=C1C(c2nc3ccccc3s2)=C(O)CN1NC(=O)c1ccc([N+](=O)[O-])cc1,-1.44%
